# Structures can show the parent of a compound that is named as a salt.
# Key:
# Conditions in all cases: 20 µM; incubation time: 27 h, anaerobic, 37 °C;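 for the amine columns active = adjusted P below 0.05 in both replicates with a change the same way and a mean fold change under 0.8 or over 1.25; inactive = the rest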
# [1] = tested on: Clostridium sporogenes DSM 1664; assay: growth (OD595) fold change vs plate DMSO controls (fold change (ratio)); higher = more growth
# How it was run: (§1)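 Growth is expressed as the fold change relative to the median of the DMSO control wells on each plate. Cultures in mGAM were grown anaerobically in 96-well plates for 27 h at 37 °C, shaken, and read at 595 nm. Readings were blank-subtracted, corrected for compound background with 20 µM compound solutions in water, and converted to OD with a calibration factor of 5. Fold changes above 1.5 were set to NA, and each value is the mean of 2 biological replicates.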
# Escherichia coli IAI1 [2] = assay: as above
# How it was run: as §1
# [3] = tested on: Klebsiella aerogenes DSM 30053; assay: as above
# How it was run: as §1
# [4] = tested on: Ruminococcus gnavus DSM 108212; assay: as above
# How it was run: as §1
# [5] = tested on: Klebsiella aerogenes DSM 30053; assay: fold change of Histamine concentration vs plate DMSO controls (fold change (ratio)); higher = more amine produced, active = hit call of the paper (significant change in both replicates, either direction)
# How it was run: (§2)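 Amines were quantified by LC–triple-quadrupole MS in dynamic MRM mode against external calibration curves, with drift correction within each batch. The samples were whole anaerobic mGAM cultures of four gut bacterial strains, grown for 27 h at 37 °C in 80 µL wells and extracted with cold acetonitrile/methanol with 0.1% formic acid, then centrifuged. Values are reported as fold change over DMSO controls on the same plate. The mean of 2 biological replicates is given.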
# [6] = tested on: Clostridium sporogenes DSM 1664; assay: fold change of Tryptamine concentration vs plate DMSO controls (fold change (ratio)); higher = more amine produced, active = hit call of the paper (significant change in both replicates, either direction)
# How it was run: as §2
# [7] = tested on: Ruminococcus gnavus DSM 108212; assay: as above
# How it was run: as §2
# Escherichia coli IAI1 [8] = assay: fold change of Putrescine concentration vs plate DMSO controls (fold change (ratio)); higher = more amine produced, active = hit call of the paper (significant change in both replicates, either direction)
# How it was run: as §2
# [9] = tested on: Klebsiella aerogenes DSM 30053; assay: as above
# How it was run: as §2
# Escherichia coli IAI1 [10] = assay: fold change of Cadaverine concentration vs plate DMSO controls (fold change (ratio)); higher = more amine produced, active = hit call of the paper (significant change in both replicates, either direction)
# How it was run: as §2
# [11] = tested on: Klebsiella aerogenes DSM 30053; assay: as above
# How it was run: as §2
# [12] = tested on: Ruminococcus gnavus DSM 108212; assay: fold change of 2-Phenylethylamine concentration vs plate DMSO controls (fold change (ratio)); higher = more amine produced, active = hit call of the paper (significant change in both replicates, either direction)
# How it was run: as §2
Compound,growth [1],growth (Escherichia coli IAI1 [2]),growth [3],growth [4],fold change of Histamine concentration [5],fold change of Tryptamine concentration [6],fold change of Tryptamine concentration [7],fold change of Putrescine concentration (Escherichia coli IAI1 [8]),fold change of Putrescine concentration [9],fold change of Cadaverine concentration (Escherichia coli IAI1 [10]),fold change of Cadaverine concentration [11],fold change of 2-Phenylethylamine concentration [12]
CC(=O)O[C@H]1C[C@@H]2CC[C@@H]3[C@H](CC[C@@]4(C)[C@H]3C[C@H]([N+]3(C)CCCCC3)[C@@H]4OC(C)=O)[C@@]2(C)C[C@@H]1[N+]1(C)CCCCC1 [Pancuronium bromide],0.918,1.08,1.1,1.08,0.905 (inactive),1.04 (inactive),1.07 (inactive),1.07 (inactive),0.983 (inactive),0.957 (inactive),1.03 (inactive),1.08 (inactive)
O=C(NC(=O)c1c(F)cccc1F)Nc1ccc(Cl)cc1,1.04,0.979,1.02,0.975,1.01 (inactive),0.919 (inactive),0.999 (inactive),0.982 (inactive),1.05 (inactive),1.01 (inactive),1.03 (inactive),0.98 (inactive)
CC(=NC#N)N(C)Cc1ccc(Cl)nc1,0.969,0.971,0.989,1.13,1.02 (inactive),0.985 (inactive),1.02 (inactive),1.02 (inactive),0.979 (inactive),1.01 (inactive),0.992 (inactive),1.05 (inactive)
C=CC[C@]1(O)CC[C@H]2[C@@H]3CCC4=CCCC[C@@H]4[C@H]3CC[C@@]21C [Allylestrenol],1.01,1.01,1.06,1.09,0.993 (inactive),1.03 (inactive),1.01 (inactive),0.977 (inactive),0.992 (inactive),0.924 (inactive),1.02 (inactive),1.1 (inactive)
CN1COCN(Cc2cnc(Cl)s2)/C1=N\[N+](=O)[O-],0.973,1.02,1,0.969,1.01 (inactive),0.906 (inactive),0.912 (inactive),1.03 (inactive),1.01 (inactive),1.03 (inactive),0.993 (inactive),0.88 (inactive)
CC[N+]1(C)CCCC(OC(=O)C(O)(c2ccccc2)c2ccccc2)C1 (stereo not drawn) [Pipenzolate bromide],0.938,0.997,0.994,1.05,0.982 (inactive),0.957 (inactive),0.956 (inactive),1.06 (inactive),1 (inactive),0.988 (inactive),1.01 (inactive),0.926 (inactive)
O=c1[nH]c2ccccc2n1CCCN1CCC(n2c(=O)[nH]c3cc(Cl)ccc32)CC1 [Domperidone],0.989,0.963,1.08,0.669,0.906 (inactive),1.03 (inactive),0.984 (inactive),1.01 (inactive),0.951 (inactive),1.03 (inactive),1 (inactive),1.03 (inactive)
O=C(O)COc1ccc(Cl)cc1Cl,0.956,1.01,1.07,1.22,0.958 (inactive),1.02 (inactive),0.967 (inactive),1 (inactive),1 (inactive),0.996 (inactive),1.01 (inactive),0.929 (inactive)
CCOc1cc(Oc2ccc(C(F)(F)F)cc2Cl)ccc1[N+](=O)[O-],1.13,0.996,1,0.995,0.981 (inactive),1.06 (inactive),1.04 (inactive),0.953 (inactive),0.943 (inactive),0.933 (inactive),1.08 (inactive),1.05 (inactive)
CC(C)(C)NCC(O)c1ccccc1Cl (stereo not drawn) [Tulobuterol Hydrochloride],0.953,0.972,0.966,1.11,0.972 (inactive),1 (inactive),1.01 (inactive),1.02 (inactive),1.02 (inactive),0.993 (inactive),1.01 (inactive),1.03 (inactive)
NCC(O)c1ccc(O)cc1 (stereo not drawn) [Octopamine hydrochloride],0.798,1.03,0.986,0.994,1.04 (inactive),1.04 (inactive),0.937 (inactive),1.11 (inactive),1.02 (inactive),1.01 (inactive),1 (inactive),0.875 (inactive)
CNC(=O)c1cc(C#N)cc(C)c1NC(=O)c1cc(Br)nn1-c1ncccc1Cl,1.13,0.996,0.981,1.06,1 (inactive),1.2 (inactive),1.06 (inactive),0.935 (inactive),0.938 (inactive),0.886 (inactive),1.02 (inactive),1.08 (inactive)
Oc1ccc(Cc2ccc(O)cc2)cc1 [Bisphenol F],0.945,1.12,0.989,1.03,1.06 (inactive),1.11 (inactive),1.15 (inactive),1.04 (inactive),0.986 (inactive),1.03 (inactive),1.09 (inactive),1.48 (inactive)
O=[N+]([O-])O[C@@H]1CO[C@H]2[C@@H]1OC[C@@H]2O [Isosorbide mononitrate],0.988,0.984,1.07,1.31,0.975 (inactive),0.938 (inactive),0.984 (inactive),0.959 (inactive),1.05 (inactive),0.975 (inactive),1.04 (inactive),0.946 (inactive)
